Experimental data reported in PubChem BioAssay (Tox21).
Records with an inconclusive call do not appear. A number with no mark means an inactive call. Calls of active or inactive are those of the source. The call rests on the fitted dose curve; in most records, active means well fitted inhibition curve with a large enough effect in the repeat runs; inconclusive means weak or mixed curves, or effect the other way; inactive means no such curve, though single readings can be large or run the other way.

Molecular target: Nuclear receptor ROR-gamma (Homo sapiens) (UniProt P51449)
Assay: qHTS assay to identify small molecule antagonists of the retinoid-related orphan receptor gamma (ROR-gamma) signaling pathway (AID 1159521; further: top concentration of the series differs between compounds; nearly all actives have a fitted effect of over 50% in size)
Details: Tet-on RORgamma CHO cells, RORE-luciferase, 16 h; series mostly up to 92.4 µM
Text: U.S. Tox21 Program National Center for Advancing Translational Sciences [NCATS] NIH Chemical Genomics Center [NCGC] U.S. Environmental Protection Agency [EPA] National Institutes of Environmental Health Sciences [NIEHS] National Toxicology Program [NTP] U.S. Food and Drug Administration [FDA] Tox21 Assay Overview: Nuclear steroid hormone receptors are involved in many biological processes including inflammatory responses, cell proliferation, and apoptosis. Environmental factors or compounds disrupting these nuclear receptor pathways and gene expression may promote susceptibility to immunotoxicants and autoimmune diseases. One important group of these expression factors are the retinoid-related orphan receptors. To assess compounds that may interfere with the retinoid-related orphan receptor gamma (ROR-gamma) transcription factor, a cell-based luciferase assay was used. The CHO cell-based assay utilizes a TET-inducible ROR expression factor and ROR response element-LUC reporter gene. Reporter gene activity was induced using Doxycycline Hyclate and measured after 16 hr incubation. Tet-on ROR gamma CHO cells were used to screen against the Tox21 10K compound library for ROR gamma antagonists by quantification of decreased reporter gene activity in terms of decreased luminescence.
Tox21 Assay Protocol Summary: Tet-on ROR gamma CHO cells were dispensed at 1,000 cells in 4 uL of culture medium per well into white wall/solid bottom 1536-well plates using a Multidrop Combi (Thermo Scientific, Waltham, MA) dispenser. Following incubation at 37 C and 5% CO2 for 4 hr, 23 nL of compounds dissolved in DMSO, positive controls or DMSO only were transferred by a Pintool station (Kalypsys, San Diego, CA) and after 2 hr incubation at 37 C, one ul of 1 uM (final concentration) of Doxycycline Hyclate was added to all the wells by using a Flying Reagent Dispenser (FRD) (Aurora Discovery, San Diego, CA). After 16 hr incubation at 37 C and 5% CO2, 5 uL of ONE-Glo reagent (Promega Corporation, Madison, WI) was added to each assay plate using FRD. After 30 min incubation at room temperature, luminescence was quantified on a ViewLux plate reader (Perkin Elmer, Waltham, MA).
On the % scale 0 is the no-effect control and ±100 the full control effect.

SMILES	outcome	activity change, negative = inhibition
CN(C)CCOCCN(C)CCO	inactive	–
CCOC(=O)C(=O)c1csc(NC=O)n1	inactive	–
CCCCCCCCCCCCOC(C)=O	inactive	–
CCC(O)C(C)(C)C (stereo not given)	inactive	–
CCCCCCCCCCCCC	inactive	–
c1ccccc1	inactive	–
Nc1ccc(/C=C/c2ccc(N)cc2S(=O)(=O)O)c(S(=O)(=O)O)c1	–	35.7% [at 0.35 µM]
CC(C)=CC(C)(C)C	inactive	–
CCCCC(CC)C(=O)OC(C)C (stereo not given)	inactive	–
Oc1ccccc1Cc1ccccc1O	inactive	–
COc1cc([N+](=O)[O-])ccc1N	inactive	–
C[CH2][Ge]([Cl])([CH2]C)[CH2]C	inactive	–
O=C(O)c1ccccc1C(=O)Nc1ccc(S(=O)(=O)Nc2nccs2)cc1	inactive	–
COc1ccc(NS(=O)(=O)c2ccc(N)cc2)nn1	inactive	–
CCC(CO)CO	inactive	–
CC(C)SCc1ccco1	inactive	–
Cc1ccccc1C	inactive	–
CNC(=O)C(c1ccccc1)c1ccccc1	inactive	–
COCCOCCOCCOC	inactive	–
CCOC(=O)OCC/C(SC(=O)OCC)=C(\C)N(C=O)Cc1cnc(C)nc1N	inactive	–

SMILES	outcome	activity change, negative = inhibition
CCC(C)(CCC(C)C)C(=O)[O-].CCC(C)(CCC(C)C)C(=O)[O-].[Zn+2] (stereo not given)	inactive	–
CCCCC(CC)COC(=O)c1ccccc1 (stereo not given)	inactive	–
Nc1cc(S(=O)(=O)O)ccc1S(=O)(=O)O	inactive	–
CCOC(=O)CCc1ccccc1	inactive	–
C=C(C)[C@@H]1CC[C@@H](C)C[C@@H]1O	inactive	–
CCCCCCCCCCCCCCCC(=O)NCCO	inactive	–
O=CO	–	22.1% [at 8.39 µM]
C=CCOc1cc(Cl)ccc1C(=O)NCCN(CC)CC	inactive	–
CC(C)COC(=O)CC(C(=O)OCC(C)C)S(=O)(=O)O (stereo not given)	inactive	–
COc1ccc(OC)c(NC(=O)CC(C)=O)c1	inactive	–
C[C@H]1O[C@H](O[C@H]2[C@H](O)[C@@H](O)[C@@H](O[C@H]3[C@H](O)[C@@H](O)[C@H](O)O[C@@H]3CO)O[C@@H]2CO)[C@H](O)[C@@H](O)[C@@H]1N[C@H]1C=C(CO)[C@@H](O)[C@H](O)[C@H]1O	inactive	–
CCC1COC(=O)O1 (stereo not given)	inactive	–
CC(=O)OC[C@H]1O[C@@H](OC(C)=O)[C@H](OC(C)=O)[C@@H]1OC(C)=O	inactive	–
C=CCOc1c(Br)cc(C(C)(C)c2cc(Br)c(OCC=C)c(Br)c2)cc1Br	inactive	–
Cc1ccc(S(=O)(=O)NC(=O)NC2CCCCCCC2)cc1	inactive	–
C=COCCOCCOC=C	inactive	–
O=C(O)Cc1cccc(-c2cc(CCCCCCc3ccc(O[C@H]4O[C@H](CO)[C@@H](O)[C@H](O)[C@@H]4O)c(-c4cccc(CC(=O)O)c4)c3)ccc2O[C@H]2O[C@H](CO)[C@@H](O)[C@H](O)[C@@H]2O)c1	–	-17.6% [at 0.35 µM]
O=C1CC[C@H](C(=O)N2CCCCC2)N1	inactive	–
O=C(Nc1cccc(C2=NCCN2)c1)Nc1cccc(C2=NCCN2)c1	–	-4.66% [at 19 µM]
NS(=O)(=O)c1cc2c(cc1Cl)NC(C(Cl)Cl)NS2(=O)=O (stereo not given)	inactive	–
